In PubChem BioAssay AID1159580 (chemical genetic matrix, 2015):
In all, about 5,500 compounds went through this assay and about 2,000 (36%) were called active. Not shown: some 18% with an inconclusive outcome. Cut-off read from the data, not from the text of the source: active = normalized growth mostly below about 0.91 (no sharp cut-off); inconclusive = no clear call, values can overlap the other calls; inactive = mostly above about 0.92. The list shows a part of the results.

Assay: chemical genetic growth profiling, strain panel (AID 1159580);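 note: tested at 20 µM; growth read once vehicle control cultures reached saturation at 30 °C; 1 = growth at the plate median or of vehicle wells; lower values mean less growth of the strain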
Conditions: growth OD

Measured: normalized growth

CC1(C)S[C@@H]2[C@H](NC(=O)[C@H](NC(=O)N3CCNC3=O)c3ccccc3)C(=O)N2C1C(=O)O (stereo partly drawn)
inactive: S. cerevisiae deletion strains, locus YJR075W, strain HOC1, active compounds read low 1.01 | S. cerevisiae deletion strains, locus YKL009W, strain mrt4, active compounds read low 0.967 | S. cerevisiae deletion strains, locus YKL068W, active compounds read low 0.979 | S. cerevisiae deletion strains, locus YKL085W, strain MDH1 (second series), active compounds read low 0.998 | S. cerevisiae deletion strains, locus YKL085W, strain MDH1, active compounds read low 0.998 | S. cerevisiae deletion strains, locus YKL160W, strain elf1, active compounds read low 0.957 | S. cerevisiae deletion strains, locus YKL190W, strain CNB1, active compounds read low 0.995 | S. cerevisiae deletion strains, locus YKR001C, strain vps1, active compounds read low 1 | S. cerevisiae deletion strains, locus YKR026C, strain gcn3, active compounds read low 0.999 | S. cerevisiae deletion strains, locus YKR091W, strain srl3, active compounds read low 0.974 | S. cerevisiae deletion strains, locus YLL001W, strain dnm1, active compounds read low 0.957 | S. cerevisiae deletion strains, locus YLL026W, active compounds read low 0.984 | S. cerevisiae deletion strains, locus YLL041C, strain sdh2, active compounds read low 0.983 | S. cerevisiae deletion strains, locus YLR027C, strain aat2, active compounds read low 0.976 | S. cerevisiae deletion strains, locus YLR039C, strain RIC1, active compounds read low 1 | S. cerevisiae deletion strains, locus YLR058C, strain SHM2, active compounds read low 0.989 | S. cerevisiae deletion strains, locus YLR102C, strain apc9, active compounds read low 0.992 | S. cerevisiae deletion strains, locus YLR113W, strain HOG1, active compounds read low 0.956 | S. cerevisiae deletion strains, locus YLR221C, strain rsa3, active compounds read low 0.964 | S. cerevisiae deletion strains, locus YLR258W, strain gsy2, active compounds read low 0.988 | S. cerevisiae deletion strains, locus YLR262C, strain YPT6 (second series), active compounds read low 0.958 | S. cerevisiae deletion strains, locus YLR262C, strain YPT6, active compounds read low 0.98 | S. cerevisiae deletion strains, locus YLR268W, strain sec22, active compounds read low 0.993 | S. cerevisiae deletion strains, locus YLR320W, strain mms22, active compounds read low 0.956 | S. cerevisiae deletion strains, locus YLR330W, strain CHS5, active compounds read low 0.997 | S. cerevisiae deletion strains, locus YLR342W, strain FKS1 (second series), active compounds read low 1.01 | S. cerevisiae deletion strains, locus YLR342W, strain FKS1, active compounds read low 0.993 | S. cerevisiae deletion strains, locus YLR357W, strain rsc2, active compounds read low 0.977 | S. cerevisiae deletion strains, locus YLR370C, strain arc18, active compounds read low 0.98 | S. cerevisiae deletion strains, locus YLR371W, strain rom2, active compounds read low 0.997 | S. cerevisiae deletion strains, locus YLR384C, strain iki3, active compounds read low 0.976 | S. cerevisiae deletion strains, locus YLR418C, strain cdc73, active compounds read low 0.995 | S. cerevisiae deletion strains, locus YML016C, strain PPZ1, active compounds read low 1 | S. cerevisiae deletion strains, locus YML032C, strain rad52, active compounds read low 1.01 | S. cerevisiae deletion strains, locus YML120C, strain ndi1, active compounds read low 0.959 | S. cerevisiae deletion strains, locus YML124C, strain tub3, active compounds read low 0.996 | S. cerevisiae deletion strains, locus YMR058W, strain fet3, active compounds read low 0.973 | S. cerevisiae deletion strains, locus YMR078C, strain ctf18, active compounds read low 0.98 | S. cerevisiae deletion strains, locus YMR125W, strain sto1, active compounds read low 1 | S. cerevisiae deletion strains, locus YMR129W, active compounds read low 0.991 | S. cerevisiae deletion strains, locus YMR205C, strain PFK2, active compounds read low 0.954 | S. cerevisiae deletion strains, locus YMR223W, strain ubp8, active compounds read low 0.962 | S. cerevisiae deletion strains, locus YMR231W, strain pep5, active compounds read low 0.985 | S. cerevisiae deletion strains, locus YMR307W, strain GAS1, active compounds read low 1.08 | S. cerevisiae deletion strains, locus YNL067W, strain RPL9B, active compounds read low 1.02 | S. cerevisiae deletion strains, locus YNL071W, strain lat1, active compounds read low 0.989 | S. cerevisiae deletion strains, locus YNL128W, strain TEP1, active compounds read low 0.991 | S. cerevisiae deletion strains, locus YNL183C, strain NPR1, active compounds read low 0.942 | S. cerevisiae deletion strains, locus YNL209W, strain ssb2, active compounds read low 0.989 | S. cerevisiae deletion strains, locus YNL233W, strain BNI4, active compounds read low 1.04 | S. cerevisiae deletion strains, locus YNL248C, strain rpa49, active compounds read low 0.993 | S. cerevisiae deletion strains, locus YNL250W, strain rad50, active compounds read low 0.975 | S. cerevisiae deletion strains, locus YNL271C, strain bni1, active compounds read low 1 | S. cerevisiae deletion strains, locus YNL298W, strain CLA4, active compounds read low 0.978 | S. cerevisiae deletion strains, locus YNL307C, strain MCK1, active compounds read low 0.994 | S. cerevisiae deletion strains, locus YNL322C, strain KRE1 (second series), active compounds read low 0.983 | S. cerevisiae deletion strains, locus YNL322C, strain KRE1, active compounds read low 0.993 | S. cerevisiae deletion strains, locus YNR049C, strain mso1, active compounds read low 0.975 | S. cerevisiae deletion strains, locus YNR052C, strain pop2, active compounds read low 0.986 | S. cerevisiae deletion strains, locus YOL006C, strain TOP1, active compounds read low 1.04 | S. cerevisiae deletion strains, locus YOL012C, strain htz1 1.4 | S. cerevisiae deletion strains, locus YOL147C, strain pex11, active compounds read low 0.985 | S. cerevisiae deletion strains, locus YOR001W, strain rrp6, active compounds read low 0.981 | S. cerevisiae deletion strains, locus YOR061W, strain CKA2, active compounds read low 1 | S. cerevisiae deletion strains, locus YOR069W, strain VPS5, active compounds read low 0.988 | S. cerevisiae deletion strains, locus YOR070C, strain gyp1, active compounds read low 0.992 | S. cerevisiae deletion strains, locus YOR080W, strain dia2, active compounds read low 0.969 | S. cerevisiae deletion strains, locus YOR083W, strain WHI5, active compounds read low 0.957 | S. cerevisiae deletion strains, locus YOR106W, strain vam3, active compounds read low 0.951 | S. cerevisiae deletion strains, locus YOR136W, strain idh2, active compounds read low 0.996 | S. cerevisiae deletion strains, locus YOR144C, strain elg1, active compounds read low 1.01 | S. cerevisiae deletion strains, locus YOR184W, strain ser1, active compounds read low 0.991 | S. cerevisiae deletion strains, locus YOR231W, strain MKK1, active compounds read low 0.975 | S. cerevisiae deletion strains, locus YOR265W, strain rbl2, active compounds read low 0.983 | S. cerevisiae deletion strains, locus YOR270C, strain vph1, active compounds read low 0.968 | S. cerevisiae deletion strains, locus YOR290C, strain snf2, active compounds read low 0.936 | S. cerevisiae deletion strains, locus YOR316C, strain cot1, active compounds read low 0.99 | S. cerevisiae deletion strains, locus YPL051W, strain arl3, active compounds read low 0.99 | S. cerevisiae deletion strains, locus YPL078C, strain atp4, active compounds read low 0.974 | S. cerevisiae deletion strains, locus YPL106C, strain sse1, active compounds read low 0.944 | S. cerevisiae deletion strains, locus YPL240C, strain hsp82, active compounds read low 0.985 | S. cerevisiae deletion strains, locus YPL256C, strain CLN2, active compounds read low 0.955 | S. cerevisiae deletion strains, locus YPR119W, strain clb2, active compounds read low 0.997 | S. cerevisiae deletion strains, locus YPR141C, strain kar3, active compounds read low 0.989 | S. cerevisiae deletion strains, locus YPR163C, strain tif3, active compounds read low 0.975 | S. cerevisiae deletion strains, locus YPR167C, strain met16, active compounds read low 0.985 | S. cerevisiae deletion strains, strain wtn01, active compounds read low 1 | S. cerevisiae strains, strain wild type, active compounds read low 1
